Bioassay records (PubChem BioAssay)
Peg3 promoter: Peg3 promoter-driven luciferase inhibitors, primary screen, cell-based, HeLa, luciferase luminescence | HeLa PEG-Prom luciferase reporter, overnight | inhibition, % at 20 µM | 1.7% of 360,000 active | AID 588405, 2011;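 active = inhibition of at least 50% at 20 µM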
TWEAK-Fn14 inh: inhibitors of TWEAK-Fn14 signaling, primary screen, luciferase reporter cells, uHTS | 2% of 360,000 active | TWEAK-stimulated Fn14 reporter cells, luciferase luminescence, 8 h | inhibition, % at 10 µM | AID 1159606, 2016; in the data active = inhibition above about 50%
TROY NFkB inh: inhibitors of TROY-driven NF-kB signaling, primary screen, Q293 LMP1-TROYcd cells, NF-kB luciferase, uHTS | Q293 LMP1-TROYcd NF-kB luciferase reporter, 4 h | inhibition, % at 10 µM | 0.98% of 360,000 active | AID 1347056, 2019;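 active = compounds whose plate-normalised and pattern-corrected inhibition of the luciferase reporter signal at the single screening dose is 50% or more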
KKLEB tox: cytotoxicity in KKLEB CF airway cells, primary screen, cytotoxicity control for CF NF-kB inhibitor project, cell-based, uHTS, fluorescence assay plates; KKLEB CF airway cells viability, ATPlite luminescence, overnight; hits give low values; cells stimulated with P. aeruginosa culture filtrate; activity change (cytotoxicity), % at 5 µM; 0.36% of 360,000 active;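 active = corrected activity change at or below -50% at 5 µM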
HIF-2a block: HIF-2a reporter inhibitors, primary screen, luminescence, 786-0 RCC cells; 786-0 RCC cells HIF-2a reporter, luciferase luminescence, overnight; AID 624352, 2012; 0.72% of 360,000 active; inhibition, % at 18.8 µM;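 active = inhibition of the luminescence signal of 40% or more relative to plate controls, in a single-dose primary screen at 18.75 µM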
CF NFkB block: inhibitors of PAF-induced NF-kB signaling, primary screen, cell-based, GFP fluorescence, uHTS | 0.86% of 360,000 active | inhibition, % at 5 µM | KKLEB NF-kB-GFP reporter, GFP fluorescence overnight;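 active = at least 50% inhibition at 5 µM, scaled per plate between neutral and stimulator controls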;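 also: PAF is a Pseudomonas aeruginosa culture filtrate used as stimulus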
Hits are given with their value; i = inactive. Rows were chosen to be rich in hits. Some 4% of all compounds tested hit in one or more screens of this group.

SMILES	Peg3 promoter	TWEAK-Fn14 inh	TROY NFkB inh	KKLEB tox	HIF-2a block	CF NFkB block
CCN(CC(=O)Nc1c(F)cccc1F)C(=O)CC1CCCCC1	i	i	i	i	i	i
COc1cccc(C(=O)Nc2ccccc2)c1	i	i	i	i	i	i
CCc1nc2ccc(C(=O)NCCc3c[nH]c4ccccc34)cn2c1N(C)CCCc1ccccc1	60.9	i	i	i	i	i
Nc1nc2c(ncn2[C@@H]2O[C@H](CNCc3ccc(F)c(N4CCOCC4)c3)[C@@H](O)[C@H]2O)c(=O)[nH]1	i	i	i	i	i	i
O=C(CCl)Nc1cc(-c2ccccc2)nn1-c1ccccc1	i	i	i	-53.5	i	i
COC(=O)c1sc2nc(C)cc(C)c2c1N	i	i	i	i	i	i
CCN(C[C@H]1N[C@@](CC)(C(=O)OC)[C@H]2C(=O)N(Cc3ccccc3)C(=O)[C@@H]12)C(=O)c1ccc(C(C)(C)C)cc1	62	i	i	-58	i	85
CC(=O)/C(C#N)=C1\NC(=O)C(Cc2ccccc2)S1 (centres undefined)	i	64	i	i	i	i
OC(CNC1CCCC1)COc1ccc(-c2ccccc2)cc1 (centres undefined)	i	i	i	i	i	i
O=C(CCCN1C(=O)/C(=C\c2ccco2)SC1=S)Nc1ccc2ccccc2c1	i	59	i	i	i	i
Clc1cccc2c1Sc1ccccc1CC2N1CCNCC1 (centres undefined)	108	i	i	i	i	i
CCCc1cc(=O)[nH]c(Nc2ccc3c(c2)OCCO3)n1	i	58	i	i	i	i
Oc1[nH]c2ccccc2c1N=Nc1nc(Nc2ccccc2)nc(N2CCOCC2)n1	70	i	i	i	i	i
CC(C)Oc1cc(F)ccc1-c1cc(C(=O)Nc2cccc(C(F)(F)F)c2)[nH]n1	i	70	55	i	i	i
COc1ccc(NC2=Nc3ccccc3N[C@@]23C[C@H]2CCCC(=O)N4CC[C@@H](C3)[C@@H]24)cc1	i	i	i	i	i	i
Cc1cccc(N2CCN(C(=O)C3CCN(S(=O)(=O)c4cccc5nsnc45)CC3)CC2C)c1 (centres undefined)	i	56.2	i	i	i	i
C=CCC1c2cccc(C(=O)OC)c2C(=O)N1c1ccccc1 (centres undefined)	i	i	i	i	i	i
Cc1cc(C)n(-c2nc(Nc3ccccc3)nc(-n3nc(C)cc3C)n2)n1	i	i	i	i	i	i
COc1ccc(NS(=O)(=O)c2cccc(NC(=O)c3ccc(Cl)nc3)c2)cc1	i	70	i	i	i	i
O=C(Oc1c(Cl)cc(Cl)c2cccnc12)c1cccs1	i	108.6	i	i	i	i
O=C(CCCn1c(=S)[nH]c2ccsc2c1=O)Nc1ccc2c(c1)OCCO2	i	89	82	i	i	i
CC(=O)c1c(C)[nH]c(C(=O)OCC(=O)Nc2ccc(Cl)c(S(=O)(=O)N(C)C)c2)c1C	i	54	i	i	i	i
CCOC(=O)[C@H]1[C@H]2COc3ccc(Cl)cc3[C@@H]2N2C(=O)[C@H](C)NC(=O)[C@@]12C	i	i	i	i	i	i
COc1ccc(-c2nn(-c3ccccc3)cc2C(=O)n2nnc3ccccc32)cc1	56	i	i	i	i	i
O=C(CNC(=O)c1ccccc1F)OCc1csc(-c2ccccc2)n1	i	i	i	i	i	i
SMILES	Peg3 promoter	TWEAK-Fn14 inh	TROY NFkB inh	KKLEB tox	HIF-2a block	CF NFkB block
Fc1ccc(CNC(=S)Nc2cccc(C(F)(F)F)c2)cc1	68.6	i	i	i	i	i
O=c1[nH]c(Sc2ccc([N+](=O)[O-])cc2[N+](=O)[O-])nc2ccccc12	i	i	i	i	i	i
Cc1ccc(-c2nc(=S)c3c(n2CCN2CCOCC2)CC(C)(C)OC3)cc1	i	i	52.2	i	i	i
c1ccc2nc(-c3ccncc3)ccc2c1	i	i	i	i	i	i
O=C(c1ccc(Cl)cc1Cl)N1CCOCC1	i	i	i	i	i	i
CC(C)N(CCNCc1nnc(-c2ccccc2)o1)C(C)C	i	i	i	i	i	i
Cc1noc(NS(=O)(=O)c2ccc(N/C=C\C(=O)c3ccncc3)cc2)c1C	i	i	i	i	i	i
CCOc1ccc(Cl)cc1/C=N/NC(=O)c1ccccc1	i	i	i	i	i	i
COc1ccc(NC(=O)c2cc3cccc(OC)c3oc2=Nc2ccc(C(=O)O)cc2)cc1OC	i	83	i	i	i	i
Cc1cc(C)nc(NS(=O)(=O)c2ccc(NS(=O)(=O)c3ccsc3)cc2)n1	i	i	i	i	i	i
COc1cc2nc(NC(=O)c3ccco3)sc(=O)c2cc1OC	i	71	i	i	i	i
COC(=O)C1CSc2[nH]c(=O)sc2C1c1ccccc1 (centres undefined)	i	i	i	i	i	i
CCCC(=O)OC/C(O)=C(\C#N)c1nc2ccccc2[nH]1	i	i	i	i	i	i
NNC(=O)CSc1nc(-c2ccccc2)cn1-c1ccccc1	i	63	72	i	i	i
COc1cccc(Cn2c(N)c(C#N)c3nc4ccccc4nc32)c1OC	i	i	65	i	i	i
Cc1nc2c(nc1C)C(=O)c1ccccc1C2=O	i	i	i	i	i	60.6
Cc1c(P(=S)(c2ccccc2)c2ccccc2)[n+]2ccccc2n1C/C=C/c1ccccc1	83	i	i	i	i	i
CCOC(=O)C1CCN(C(=O)COc2ccc(N(C)S(=O)(=O)c3ccc(OCC)cc3)cc2)CC1	i	i	i	i	i	i
O=C(CN1CCN(Cc2ccccc2)CC1)Nc1cccc(Br)c1	i	i	i	i	i	i
O=C(CN1CCSC1=O)N1CCN(S(=O)(=O)c2ccc(F)cc2)CC1	i	i	i	i	i	i
COc1ccc(N2C(=O)CC(Nc3cccc([N+](=O)[O-])c3)C2=O)cc1 (centres undefined)	i	i	i	i	i	i
COc1ccc(OC)c(S(=O)(=O)Nc2ccc3c(c2)OCCO3)c1	i	84.2	76.4	i	i	i
Cn1c(CNc2cccc(Cl)c2)nnc1SCC(=O)OC1CCCCC1	i	i	i	i	i	i
